# Assay results published in PubChem BioAssay (NCATS).
# Results filed as inconclusive are left out. Entries that show only a call come without a potency. The source made the active and inactive calls. Calls follow the shape of the dose curve; as a rule, active = well fitted inhibition curve with a large enough effect in the signal ratio, with a control signal flat (not every such curve was filed as active); inconclusive = small, poorly fitted or top-dose-only effect, or effect the other way, or a change in a side signal; inactive = flat fitted curve, though single readings scatter; the % refers to the signal ratio.
# Assay: qHTS Assay for Identification of Small Molecule Antagonists for NFkB Signaling Pathway (AID 895)
# Details: NFkB beta-lactamase reporter cells, FRET ratio 460/530, stimulated with 10 pM TNF alpha; series mostly up to 38.3 µM
# Description: NIH Molecular Libraries Screening Centers Network [MLSCN]
# NIH Chemical Genomics Center [NCGC]
# The TNF alpha/NFkB signaling pathway was assayed in NFkB-bla cells (Invitrogen), a ME-180 cervical carcinoma line containing a stably integrated beta-lactamase reporter gene controlled by a NFkB response element. […] The assay was screened at the EC50 of TNF alpha activation to identify inhibitors of TNF alpha/NFkB signaling.
# NCGC Assay Protocol Summary:
# Cells were trypsinized, washed in assay medium (AM, OPTI MEM with 0.5% fetal bovine serum, 0.1 mM nonessential amino acids, 1 mM sodium pyruvate, 10mM HEPES pH 7.3, 100U/ml penicillin, and 100 ug/ml streptomycin) and plated at 1000 cells/5 uL/well into black clear-bottom 1536 well plates. After an overnight incubation at 37 C and 5% CO2, 23 nL of compound were delivered by a pin tool, 1 uL of TNF alpha (10 pM final concentration in AM) was added and plates were incubated at 37 C for 5 hrs. One uL of LiveBLAzerTM detector mix (Invitrogen) was added, the plates incubated at room temperature for 2 hrs, and fluorescence intensity at 460 and 530 nm emission was measured at 405 nm excitation by an Envision (Perkin Elmer).
# Potency is read from the fitted curve at half-maximal effect.
row,Compound,Potency
1,C[C@@H](C[N+](C)(C)C)OC(N)=O,inactive
2,CC(C)(Oc1ccc([C@@H]2CC2(Cl)Cl)cc1)C(=O)O,inactive
3,C=CCc1ccccc1OC[C@H](O)CNC(C)C,3.16 µM (active)
4,N[C@@H](CO)C(=O)NNCc1ccc(O)c(O)c1O,inactive
5,CN1C(=O)CC[C@@H]1c1cccnc1,inactive
6,CN1[C@@H]2CC[C@H]1CC(OC(=O)[C@@H](O)c1ccccc1)C2 (stereo partly specified),inactive
7,CCCCCN(CCCCC)C(=O)[C@H](CCC(=O)O)NC(=O)c1ccc(Cl)c(Cl)c1,inactive
8,COCCc1ccc(OC[C@H](O)CNC(C)C)cc1,inactive
9,C[C@@H](C(=O)O)c1cccc(C(=O)c2ccccc2)c1,inactive
10,NC(=O)c1cc[n+](CC2=C(C(=O)O)N3C(=O)[C@@H](NC(=O)[C@H](c4ccccc4)S(=O)(=O)[O-])[C@@H]3SC2)cc1,inactive
11,CN(C)CC[C@@H](c1ccccc1)c1ccccn1,inactive
12,CCN1CCC[C@@H]1CNC(=O)c1cc(S(N)(=O)=O)ccc1OC,inactive
13,CC1=C(C(=O)O)N2C(=O)[C@@H](NC(=O)[C@@H](N)c3ccccc3)[C@@H]2SC1,inactive
14,N[C@H](C(=O)N[C@@H]1C(=O)N2C(C(=O)O)=C(Cl)CS[C@@H]12)c1ccccc1,inactive
15,O=C(O)CNC(=O)[C@@H](CS)Cc1ccccc1,inactive
16,CC(=O)OCC1=C(C(=O)O)N2C(=O)[C@@H](NC(=O)CSc3ccncc3)[C@@H]2SC1,inactive
17,Cc1cccc(C)c1OC[C@H](C)N,0.794 µM (active)
18,CO/N=C(\C(=O)N[C@@H]1C(=O)N2C(C(=O)O)=C(COC(C)=O)CS[C@@H]12)c1csc(N)n1,inactive
19,CC[C@]1(C)CC(=O)NC1=O,inactive
20,CN(C)[C@@H]1C(=O)C(C(N)=O)=C(O)[C@]2(O)C(=O)C3=C(O)c4c(O)ccc(Cl)c4[C@H](O)[C@H]3C[C@@H]12,inactive
21,C[C@H](NCCc1ccc(O)cc1)[C@@H](O)c1ccc(O)cc1,inactive
